Test systems include T-47D breast; BT-549 breast; MDA-MB-435 melanoma; SW-620 colon; MCF7 breast; HCT-116 colon; HCC-2998 colon; KM12 colon.
Holding throughout (assay): NCI-60 one-dose screen, 48 h (100 = growth as untreated, 0 = no growth, -100 = all killed)
What all share (settings): 10 µM unless noted

Compounds without any hit were thinned out: in the full panel of roughly 83,000, 20% have a hit.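 Single-dose data. Exposure time 48 hours. Values below 10 considered active.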 A number with no mark means an inactive call. Active and inactive are the calls of the source.

Regarding `FC(F)(F)c1ccc(-c2cnc(-c3nn[nH]n3)nc2NC2CCCCCC2)cc1`, the growth in the assay with T-47D breast was 46.9% [50 µM]; with BT-549 breast, 50.8% [50 µM]; with MDA-MB-435 melanoma it was 43.1% [50 µM]; with SW-620 colon it was 41.2% [50 µM]; in the assay with MCF7 breast, 50.4% [50 µM]; in the assay with HCT-116 colon, 33.3% [50 µM]. In addition, the growth was 60.6% [50 µM] in the assay with HCC-2998 colon and 41.5% [50 µM] in the assay on KM12 colon.

On to `N#Cc1ccccc1C#Cc1ccccc1C#Cc1ccc(OCCCCCCOc2ccc(C#Cc3ccccc3C#Cc3ccccc3C#N)cc2)cc1`, for which the growth with T-47D breast is 93.4%; with BT-549 breast, 112%; in the assay on MDA-MB-435 melanoma, 107%; in the assay on SW-620 colon it was 96.6%; in the assay on MCF7 breast it was 78.6%; in the assay on HCT-116 colon it was 91.8%. The growth in the assay with HCC-2998 colon is 107%; with KM12 colon it was 105%.

On to `C=C1CCC2C3(C)COC(c4ccccc4)OC3CCC2(C)C1C/C=C1/C(=O)OCC1OC(C)=O` (stereo unspecified), for which the growth with T-47D breast is 71.1%; in the assay with BT-549 breast, 103%; with MDA-MB-435 melanoma, 88.6%; with SW-620 colon, 41.4%; with MCF7 breast, 24.9%; in the assay with HCT-116 colon, 24.9%. Besides, the growth in the assay with HCC-2998 colon was 107%; in the assay with KM12 colon, 84.4%.

In the case of `O=C1/C(=C/c2ccccc2O)C(=S)SN1Cc1ccco1`, the growth was 54.2% with T-47D breast; 93.5% in the assay on BT-549 breast; 56.4% with MDA-MB-435 melanoma; 108% with SW-620 colon; 15.7% in the assay with MCF7 breast; 87.1% in the assay with HCT-116 colon. Moreover, the growth in the assay on HCC-2998 colon is 108%; with KM12 colon, 69.5%.

`COc1ccc(OC)c2c1CCC1(C2)NC(=O)NC1=O` (stereo unspecified): the growth is 109% in the assay with T-47D breast; 114% in the assay on BT-549 breast; 95.9% in the assay on MDA-MB-435 melanoma; 103% in the assay on SW-620 colon; 92.4% with MCF7 breast; 107% with HCT-116 colon. In addition, the growth with HCC-2998 colon is 106%.

`CCOC(=O)c1sc(NC(=O)COc2ccc(/C=C3\CCc4cc(OC)ccc4C3=O)cc2)nc1C`: the growth in the assay on T-47D breast is 86.6%; with BT-549 breast it was 51.8%; in the assay with MDA-MB-435 melanoma, 87.1%; in the assay on SW-620 colon, 99.5%; in the assay on MCF7 breast, 112%; with HCT-116 colon, 105%. Besides, the growth in the assay with HCC-2998 colon is 104%.

As for `Fc1ccccc1C1c2ccccc2-c2nccn21` (stereo unspecified), the growth in the assay on T-47D breast is 91.3%; in the assay on BT-549 breast, 106%; in the assay on MDA-MB-435 melanoma it was 108%; with SW-620 colon it was 107%; in the assay on MCF7 breast, 101%; in the assay on HCT-116 colon it was 90.1%. The values for the growth in the assay with HCC-2998 colon and in the assay on KM12 colon were 103% and 93.8%, respectively.

On to `CC(=O)Nc1cc(C(c2ccccc2)c2ccccc2)cc(C(c2ccccc2)c2ccccc2)c1C`, for which the growth in the assay on T-47D breast was 24.9%; in the assay on BT-549 breast, 55.5%; in the assay on MDA-MB-435 melanoma, 63.9%; with SW-620 colon, 52%; with MCF7 breast, 41.3%; with HCT-116 colon it was 8.02% (active). Besides, the values for the growth with HCC-2998 colon and in the assay with KM12 colon were 64.9% and 50.5%, respectively.

For `O=C(Nc1nc2ccc(OC(F)(F)F)cc2s1)c1ccc(F)cc1`, the growth was -10.8% (active) with T-47D breast; 39.2% in the assay on BT-549 breast; 15.1% with MDA-MB-435 melanoma; 13.3% in the assay with SW-620 colon; -0.0548% (active) with MCF7 breast; -28% (active) in the assay with HCT-116 colon. In addition, the growth was 3.77% (active) in the assay on HCC-2998 colon and 2.23% (active) in the assay with KM12 colon.

For `CC12CCC3C(=CCc4cc(O)ccc43)C1CCC2=O` (stereo unspecified), the growth in the assay with T-47D breast is 104%; in the assay with BT-549 breast, 99.5%; in the assay with MDA-MB-435 melanoma, 73%; with SW-620 colon, 106%; with MCF7 breast, 120%; with HCT-116 colon, 102%. For the same compound, the figures for the growth with HCC-2998 colon and in the assay with KM12 colon were 111% and 108%, respectively.

Consider `COC(=O)C1CCN(S(=O)(=O)c2ccc(-c3ccccc3)cc2)CC1`, for which the growth in the assay on T-47D breast is 102%; in the assay on BT-549 breast, 129%; in the assay on MDA-MB-435 melanoma, 111%; with SW-620 colon it was 102%; in the assay on MCF7 breast, 99.7%; with HCT-116 colon, 115%. Moreover, the growth in the assay with HCC-2998 colon was 103%; with KM12 colon it was 102%.

As to `O=C(Oc1cccc2ccccc12)c1ccccc1C(=O)c1ccccc1`, the growth with T-47D breast was 87.4%; in the assay on BT-549 breast, 99.7%; with MDA-MB-435 melanoma, 73.5%; in the assay on SW-620 colon it was 99.4%; with MCF7 breast it was 109%; in the assay with HCT-116 colon, 82%. Also, the figures for the growth in the assay on HCC-2998 colon and with KM12 colon were 103% and 92.2%, respectively.

As for `CN(C)c1ccc(-c2nc3ncc(Br)cc3o2)cc1`, the growth in the assay on T-47D breast was 75.7%; in the assay on BT-549 breast, 78.3%; in the assay with MDA-MB-435 melanoma, 115%; in the assay with SW-620 colon, 99.3%; in the assay with MCF7 breast, 97.6%; in the assay with HCT-116 colon, 86.8%. Moreover, the growth was 85% in the assay on HCC-2998 colon and 113% in the assay with KM12 colon.

For the compound `CO[C@H]1/C=C/O[C@@]2(C)Oc3c(C)c(O)c4c(O)c(c(/C=N/N5C(C)CN(Cc6ccc(C#N)cc6)CC5C)c(O)c4c3C2=O)NC(=O)/C(C)=C\C=C\[C@H](C)[C@H](O)[C@@H](C)[C@@H](O)[C@@H](C)[C@H](OC(C)=O)[C@@H]1C` (stereo partly specified), the growth in the assay on T-47D breast is 18.1%; in the assay on BT-549 breast, -0.569% (active); with MDA-MB-435 melanoma it was 26.1%; with SW-620 colon, 31.5%; in the assay with MCF7 breast, 11.9%; with HCT-116 colon, 18.5%. The values for the growth with HCC-2998 colon and in the assay on KM12 colon were 2.4% (active) and 15.8%, respectively.

Regarding `CCCc1n(Cc2ccc3ccccc3c2)cc[n+]1Cc1ccc2ccccc2c1`, the growth in the assay on T-47D breast is -3.21% (active); with BT-549 breast, -32.2% (active); in the assay on MDA-MB-435 melanoma it was -50.8% (active); with SW-620 colon, 8.13% (active); in the assay on MCF7 breast, -16.7% (active); with HCT-116 colon, 1.39% (active). For the same compound, the growth with HCC-2998 colon was -22.9% (active); in the assay on KM12 colon it was -63.7% (active).

In the case of `COc1ccc2c(c1)C(=Nc1cc(OC)c(OC)c(OC)c1)C(=O)N2`, the growth with T-47D breast was 98.7%; with BT-549 breast, 99%; with MDA-MB-435 melanoma, 118%; in the assay on SW-620 colon it was 102%; in the assay with MCF7 breast, 105%; in the assay with HCT-116 colon, 51%. The growth in the assay with HCC-2998 colon is 125%; in the assay with KM12 colon, 105%.

The record behind these values is PubChem BioAssay (NCI).
